An excerpt weighted towards active compounds, which were near 6.3% of everything screened.
DPM-DC inhibit = S. pneumoniae DPM-DC inhibitors, primary screen, biochemical, PK/LDH-coupled NADH fluorescence; diphosphomevalonate decarboxylase (Streptococcus pneumoniae D39); purified DPM-DC; calls only at 10 µM; 0.49% of 65,000 active;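 active = the 320 compounds with the highest percent inhibition in the single-dose primary screen, excluding strongly autofluorescent ones, cut at about 32% in these data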;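 note: kinetic rate of NADH fluorescence loss reporting ADP formed by the decarboxylase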
NADH enzymes = inhibitors of PK/LDH coupling enzymes, profiling panel, artefact control, biochemical, MLSMR library | coupled PK/LDH NADH assays, four targets | 0.02% of 65,000 active | IC50, µM (doses to about 10 µM), for inactives: at the top dose inhibition;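 active = single-dose screening hits from any of four coupled enzyme assays that gave an IC50 when retested across doses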;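 note: the DPM-DC format reads NADH fluorescence rather than 340 nm absorbance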
Spn PMK inh = S. pneumoniae PMK inhibitors, primary screen, biochemical, mevalonate pathway, pilot trial included. phosphomevalonate kinase (Streptococcus pneumoniae D39). purified PMK, PK/LDH-coupled NADH absorbance 340 nm. inhibition, % at 10 µM. 0.49% of 65,000 active;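 active = top-ranked compounds by inhibition in the single 10 µM screen, taking a fixed number of the strongest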;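 note: 0% = full reaction with DMSO carrier and 100% = background rate without enzyme reaction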
A340 absorber = compound light absorbance at 340 nm, profiling panel, artefact control, biochemical, MLSMR library, data from PS, PMK, MK assays. compound absorbance at 340 nm, fold over control. 65,000 tested, under 10 active. fold change at 10 µM;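 active = at 10 µM dose, initial 340 nm absorbance at least 2 fold that of control wells; inactive = change under 2 fold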;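 note: initial absorbance extrapolated from kinetic A340 decline of NADH oxidation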
MK inhibit = S. pneumoniae MK inhibitors, primary screen, biochemical, PK/LDH-coupled NADH absorbance | mevalonate kinase [Streptococcus pneumoniae D39] | 0.48% of 65,000 active | inhibition, % at 10 µM | purified MK, PK/LDH-coupled NADH absorbance 340 nm;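 active = ranked among the strongest by inhibition in the single 10 µM screen, a fixed top-ranked set picked for dose follow-up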
Autofluor 339 = intrinsic fluorescence of library compounds, ex339/em460 – biochemical, MLSMR library, data from DPM-DC assay, artefact control, profiling panel | compound autofluorescence, ex339/em460 nm, NADH buffer; active compounds read high; 1 = no-compound wells, NADH background | fluorescence fold increase at 10 µM | 5.5% of 65,000 active | AID 709, 2007;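 active = at 10 µM, mean starting fluorescence two-fold or more over control wells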;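 note: signal is the first read of a kinetic run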
* = called active by the depositor.

Screening O=C(COn1nnc2ccc(Cl)cc21)NCc1ccccc1 returned DPM-DC inhibit inactive, NADH enzymes 4%, Spn PMK inh 13, A340 absorber 0.99, MK inhibit 0 and Autofluor 339 1.1.
Screening COCC(=O)N(C)c1nnc(-c2ccccn2)s1 returned DPM-DC inhibit inactive, NADH enzymes 3%, Spn PMK inh 4, A340 absorber 0.99, MK inhibit 0 and Autofluor 339 2*.
CCOc1ccc(Nc2oc(-c3cccs3)nc2C#N)cc1 was read as NADH enzymes 2%, Spn PMK inh 0, A340 absorber 1.1, MK inhibit 3 and Autofluor 339 3*.
`COc1ccc(CCNC(=O)CC2Nc3cc(C)c(C)cc3NC2=O)cc1OC` (configuration not stated) gave DPM-DC inhibit inactive, NADH enzymes 6%, Spn PMK inh 14, A340 absorber 1.1, MK inhibit 2 and Autofluor 339 2.1*.
`COc1cccc2cc(C(=O)N3CCc4ccccc4C3)c(=O)oc12` gave DPM-DC inhibit inactive, NADH enzymes 5%, Spn PMK inh 9, A340 absorber 1.1, MK inhibit 5 and Autofluor 339 1.2.
Screening CC1(C)CC(=O)C2=C(C1)NC(=O)CC2c1cccc(F)c1 (configuration not stated) returned DPM-DC inhibit inactive, NADH enzymes 4%, Spn PMK inh 12, A340 absorber 0.99, MK inhibit 0 and Autofluor 339 1.2.
Screening Cc1nc2ccccc2c(=O)n1/N=C/c1cccnc1 returned DPM-DC inhibit inactive, NADH enzymes 1%, Spn PMK inh 0, A340 absorber 1.1, MK inhibit 4 and Autofluor 339 1.
Screening Cc1cc(OCCOCCN2CCCC2)ccc1C(C)C returned DPM-DC inhibit inactive, NADH enzymes 14%, Spn PMK inh 2, A340 absorber 1.1, MK inhibit 41* and Autofluor 339 1.1.
`Cc1nonc1NC(=O)CSc1ccc(-c2ccccc2)nn1` gave DPM-DC inhibit inactive, NADH enzymes 10%, Spn PMK inh 27*, A340 absorber 0.96, MK inhibit 1 and Autofluor 339 0.99.
COc1ccc(-c2nc(C#N)c(NCCc3ccccc3)o2)cc1OC was read as NADH enzymes 12%, Spn PMK inh 11, A340 absorber 1.1, MK inhibit 12 and Autofluor 339 3.9*.
Screening COc1ccc(CN(Cc2cc3cc4c(cc3[nH]c2=O)OCO4)C(=O)NC2CCCCC2)cc1 returned DPM-DC inhibit inactive, NADH enzymes 7%, Spn PMK inh 0, A340 absorber 1, MK inhibit 12 and Autofluor 339 2.5*.
Screening Cc1ccc(-c2cc3nc(C)cc(NCc4ccco4)n3n2)cc1 returned DPM-DC inhibit inactive, NADH enzymes 7%, Spn PMK inh 2, A340 absorber 0.99, MK inhibit 5 and Autofluor 339 3.3*.
Screening CN1CCN(C(=O)c2cc3c(s2)-c2ccccc2S(=O)(=O)C3)CC1 returned DPM-DC inhibit inactive, NADH enzymes 3%, Spn PMK inh 9, A340 absorber 1.2, MK inhibit 1 and Autofluor 339 1.1.
`CCOc1ccc(-c2nc(-c3ccccc3)no2)cc1OCC` gave DPM-DC inhibit inactive, NADH enzymes 3%, Spn PMK inh 5, A340 absorber 1, MK inhibit 4 and Autofluor 339 1.1.
`O=C1CCCN1c1cc(Cl)ccc1Cl` gave DPM-DC inhibit inactive, NADH enzymes 8%, Spn PMK inh 14, A340 absorber 1, MK inhibit 8 and Autofluor 339 1.1.
CC1(C)OC(=O)N(Cc2ccco2)C1(C)O (configuration not stated) was read as DPM-DC inhibit inactive, NADH enzymes 7%, Spn PMK inh 12, A340 absorber 0.97, MK inhibit 8 and Autofluor 339 1.
